Values without a mark were called inactive. Calls of active or inactive are those of the source. Cut-off read from the data, not from the text of the source: active = inhibition above about 36%; inactive = the rest.
test system: transactivating tegument protein VP16 (Human herpesvirus 1); test: VP16 transactivation reporter inhibitors, counter-screen for SRC2 inhibitor project, cell-based, luminescence, single concentration (AID 652007); conditions: cell-based VP16 transactivation luciferase reporter, at 8.9 µM, stronger effect = higher value

Row | Structure (SMILES) | inhibition
1 | Cc1ccc2c(c1)nnn2C1CCN(CC(=O)N(c2ccccc2)c2ccccc2)CC1 | 14.5%
2 | O=C(N/N=C/c1ccc([N+](=O)[O-])s1)c1ccccc1 | 34.9%
3 | COc1ccc(S(=O)(=O)Nc2cc(Sc3ncn[nH]3)c(O)c3ccccc23)cc1 | 26.7%
4 | CC(C)CCSc1nc(N)c(C#N)cc1C#N | -75.7%
5 | C=C1C(=O)[C@]23C[C@H]1CC[C@H]2[C@]1(C)CCC[C@@](C)(C(=O)OC)[C@H]1C[C@@H]3O | 77.6% (active)
6 | COc1ccc2nc(Sc3c([N+](=O)[O-])nc(C)n3Cc3ccccc3)[nH]c2c1 | 13.1%
7 | CCOC(=O)C1=C(COC(=O)CCOc2cc(C)ccc2C)NC(=O)NC1C (stereo not given) | -6.92%
8 | CCOc1ccc(-c2cc(CCCC(=O)NCc3ccc(C)cc3)no2)cc1 | 31.4%
9 | COc1cccc(N2C(=O)CC(NNC(=O)c3cccs3)C2=O)c1 (stereo not given) | -15.3%
10 | Cc1cc(Cl)ccc1OCCCC(=O)NO | 6.12%
11 | Cc1nc(SCc2cccc(C(=O)O)c2)nc2c1CCCC2 | 4.6%
12 | CCN(CC)S(=O)(=O)c1ccc(/C=C/C(=O)OCC(=O)NCc2ccc3c(c2)OCO3)cc1 | -0.7%
13 | O=C(CCc1ccncc1)N1CCCC(Nc2ccc(F)c(F)c2)C1 (stereo not given) | -3.61%
14 | O=C(CSCCO)Nc1ccc(C23CC4CC(CC(C4)C2)C3)cc1 | -57.7%
15 | CN1c2ccccc2C(C)(C)C12C=Cc1cc(O)ccc1O2 (stereo not given) | -7.85%
